This is a sample that favours compounds with a hit; in the whole collection about 3.7% have one here.
Nrf2 block: Nrf2 qHTS screen for inhibitors; 360,000 compounds, 2.1% hits; A549 ARE-Fluc reporter, luciferase luminescence, 18-24 h; Potency, µM (highest dose often 46 µM), usual class: inhibitors; note: nearly all actives have a fitted effect of over 60% in size
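Nrf2 function is reported as luminescence of an ARE-controlled luciferase in A549 cells. Compounds were tested at several concentrations, and a CellTiter-Fluor read on the same wells flagged cytotoxicity.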
ELG1 DNA repair: qHTS screen for small molecules that inhibit ELG1-dependent DNA repair in human embryonic kidney (HEK293T) cells expressing luciferase-tagged ELG1; HEK293T ELG1-luciferase reporter, luminescence, 16 h; DNA damage induced by 5-fluorouridine; Potency, µM (doses to about 46.1 µM), actives largely listed as inhibitors; 330,000 compounds, 2.3% hits; note: nearly all actives have a fitted effect of over 55% in size
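5-Fluorouridine DNA damage + compound/DMSO, 2,000 cells/well, 16 h, 37 °C/5% CO2. ONE-Glo, 30 min RT, luminescence. Readout = decrease in reporter signal.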
Nrf2 activator: qHTS of Nrf2 Activators | Potency, µM (top dose mostly 46.1 µM), hits mostly activators | 410,000 compounds, 0.31% hits | AREc32 ARE-luciferase reporter (MCF7-derived line), luminescence, 24 h | AID 624171, 2012; note: nearly all actives have a fitted effect of over 65% in size
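Luminescent ARE reporter assay in AREc32_Fluc cells: overnight plating at 37 deg C, 24 hr compound incubation, Steady-Glo added, 30 min RT before reading.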
A549 viability: Nrf2 qHTS screen for inhibitors: counterscreen for cytotoxicity | A549 ARE-Fluc cells, CellTiter-Fluor viability, 18-24 h | Potency, µM (doses to about 46 µM), usual class: inhibitors | 390,000 compounds, 0.16% hits | AID 504648, 2011
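A549 ARE-Fluc cells in 5% FBS OPTI-MEM, 5000 cells/well, rested 2 h then exposed to compounds in concentration-response for 18-24 h at 37 °C. Viability by CellTiter-Fluor fluorescence (Ex 405/Em 525) after 30 min; luciferase luminescence (BugLite, 15 min, RT) read afterwards.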
Large screens that a line does not name were inactive; ! = not active in a repeat. Calls come from the whole dose curve; as a rule, active = well fitted curve in the direction sought with a large enough effect; inconclusive = small, poorly fitted or top-dose-only effect, or another doubt; inactive = no such curve, though single readings can be large; an effect the other way counts as inactive or inconclusive.

COc1ccccc1NC(=O)Nc1nc(CC(=O)N2CCN(c3ccc(F)cc3)CC2)cs1	Nrf2 block inconclusive, ELG1 DNA repair 16µM
c1nc(NCCN2CCOCC2)c2sc3nc(N4CCOCC4)c4c(c3c2n1)CCC4	ELG1 DNA repair 23µM
Cc1cc(=O)c2ccc(C(F)(F)F)cc2[nH]1	none
CCN1CCN(c2ncc3c(n2)CCN(Cc2sccc2C)C3)CC1	none (no result: Nrf2 block, ELG1 DNA repair)
COc1cc(NC(=O)c2cc3ccccc3cc2OC)ccc1NC(=O)c1cccs1	Nrf2 block 5.2µM, ELG1 DNA repair 15µM
O=C(C[C@H]1C/C=C\CC[C@H](Cc2ccc(F)cc2)C(=O)O[C@@H](c2ccccc2)CNC1=O)N[C@H](CO)Cc1ccccc1	ELG1 DNA repair 21µM
CCC1(C)Cc2ccccc2-c2nc(NCCCO)[nH]c(=O)c21 (stereo not given)	ELG1 DNA repair inconclusive
COc1ccc2nc(NC(=O)C3CCCN3S(=O)(=O)c3ccc(C)cc3)sc2c1 (stereo not given)	ELG1 DNA repair 23µM (no result: Nrf2 block)
COc1ccc(S(=O)(=O)Cc2ccc(C(=O)NC3CCCCC3)o2)cc1	Nrf2 block 14.6µM!
COCCCNC(=S)Nc1cccc2ncccc12	Nrf2 block 13µM
CCOc1cc(NS(=O)(=O)CC)c(OCC)cc1NC(=O)c1ccco1	ELG1 DNA repair 16.4µM
C=CCc1ccccc1OCC(O)CN1CCN(C(=O)OCC)CC1 (stereo not given)	none
O=C(O)c1ccc2c(=O)n(-c3ccccc3F)c(=S)[nH]c2c1	none
Cc1cc(C)nc(NC(=O)c2cc(-c3ccc4c(c3)OCO4)nc3ccccc23)c1	ELG1 DNA repair 18.3µM
CSc1ncc(Cl)c(C(=O)Nc2cccnc2)n1	Nrf2 activator 11µM
Cc1cc(O)c(C(c2ccccc2)N2CCN(c3ccc(F)cc3)CC2)c(=O)n1Cc1ccco1 (stereo not given)	none (no result: Nrf2 block, ELG1 DNA repair)
COc1ccccc1C(CNc1ccc(S(=O)(=O)N2CCCC2)cc1[N+](=O)[O-])N(C)C (stereo not given)	Nrf2 block inconclusive, ELG1 DNA repair 12µM
CCc1ccc(/C=C2\SC(=S)N(CCCC(=O)Nc3ccccn3)C2=O)cc1	Nrf2 block 23µM
CN1C(=O)Cc2cc([S+](=O)([O-])N3CCN([S+](=O)([O-])c4c(F)cccc4F)CC3)ccc21	none (no result: ELG1 DNA repair, Nrf2 activator)
COc1ccccc1Cn1c(CNS(=O)(=O)c2c(C)cc(C)cc2C)nc2cccnc21	none (no result: Nrf2 block, ELG1 DNA repair)
O=C(NCc1ccccc1)c1nc(S(=O)(=O)Cc2ccccc2)ncc1Cl	Nrf2 block inconclusive, A549 viability inconclusive
Cc1cc(NCc2ccccn2)nc2ccccc12	ELG1 DNA repair inconclusive
Cc1cc(=O)[nH]c2nnc(SCc3ccccc3F)n12	none (no result: Nrf2 block, ELG1 DNA repair)
Cc1cc(C)n2nc(/C(C#N)=C/c3ccccn3)c(C#N)c2n1	Nrf2 activator 7.94µM
CCC(C)N1C(=O)S/C(=C/c2ccc3c(c2)n(C)c(=O)n3C)C1=O (stereo not given)	Nrf2 block inconclusive
Cc1ccccc1OCC(O)CN1CCN(CCN2C(=O)c3cccc4cccc(c34)C2=O)CC1 (stereo not given)	ELG1 DNA repair 23.1µM
O=C(c1cc2ccccc2o1)c1cccs1	Nrf2 block inconclusive, ELG1 DNA repair inconclusive, Nrf2 activator 22µM
CCN1C(=O)[C@H]2[C@@H](c3ccc(SC4CCCCC4)cc3)N[C@@](CC(C)C)(C(=O)OC)[C@H]2C1=O	Nrf2 block 20.6µM
O=C(O)CCNc1cc(N2CCN(C(=O)c3ccco3)CC2)c2noc3c2c1C(=O)c1ccccc1-3	Nrf2 block inconclusive, A549 viability 18µM
O=C(COC(=O)C1=COCCO1)Nc1cc(Cl)c(Cl)cc1Cl	ELG1 DNA repair inconclusive
CCOc1cccc(-c2nnc3sc(-c4cc(OC)c(OC)cc4OC)nn23)c1	none (no result: Nrf2 block, Nrf2 activator, A549 viability)
CCOc1cc(C=C(C(=O)OC)C(=O)OC)ccc1OCc1ccc([N+](=O)[O-])cc1	Nrf2 block 18µM, ELG1 DNA repair 21µM, A549 viability inconclusive
COc1ccccc1NC(=O)Nc1nc(CC(=O)N2CCN(c3ccccc3)CC2)cs1	Nrf2 block 7.3µM, ELG1 DNA repair inconclusive
Cc1cccc(N2CCN(C(=O)CSCc3ccc(F)cc3)CC2)c1C	none (no result: Nrf2 block, ELG1 DNA repair)
O=S(=O)(Nc1cccc(-c2ccc(N3CCCC3)nn2)c1)c1ccccc1C(F)(F)F	none (no result: Nrf2 block, ELG1 DNA repair)
CCCCNc1cc(NC2CCCCC2)c2c3c(onc13)-c1ccccc1C2=O	none (no result: ELG1 DNA repair)
CC(Sc1nnc(NC2CC2)s1)C(=O)Nc1ccc(N2CCOCC2)cc1 (stereo not given)	none
CC(C)COc1cccc(C(=O)NC(=S)NCc2cccnc2)c1	none
COCCn1c(-c2cccs2)csc1=Nc1cccnc1	ELG1 DNA repair inconclusive
COc1ccccc1/C=C1/SC(=S)N(CCC(=O)Nc2cccnc2)C1=O	Nrf2 block inconclusive
COc1cc(OC)c(-c2nn3c(C4CCCCC4)nnc3s2)cc1OC	ELG1 DNA repair 21µM (no result: Nrf2 block)
Cc1ccc(CN(C)C(=O)COC(=O)CSc2cc(C)c3ccccc3n2)cc1	none
CCCCNc1cc(C)nc(NCc2ccccc2)n1	Nrf2 block 18µM, ELG1 DNA repair 15µM
CCN1C(=O)C(=O)c2cc(C)ccc21	ELG1 DNA repair inconclusive
Cc1ccc(NC(=O)c2ccc(Nc3c([N+](=O)[O-])cc([N+](=O)[O-])cc3[N+](=O)[O-])cc2)cc1	ELG1 DNA repair 7.3µM
COc1cccc(S(=O)(=O)N(C)C[C@H]2OCc3cnnn3CCCC(=O)N([C@@H](C)CO)C[C@@H]2C)c1	none (no result: Nrf2 block, ELG1 DNA repair, A549 viability)
c1nc(NCc2ccc3c(c2)OCO3)c2cc(-c3ccc4c(c3)OCCO4)ccc2n1	Nrf2 block 23.1µM
COc1ccc(S(=O)(=O)N2CCCCCC2)cc1C(=O)N1CCN(c2ccccc2C)CC1	Nrf2 block inconclusive, ELG1 DNA repair inconclusive
COc1ccc(Cc2c(-c3cccc(Cl)c3)nc3ccc(C)cn23)c(C)c1	none (no result: Nrf2 block, ELG1 DNA repair, A549 viability)
CCOC(=O)c1c2ccccc2[n+]([O-])n1CCO	none
CC(=O)Nc1ccc(NC(=O)c2ccc(C3SCC(=O)N3CCc3ccccc3)cc2)cc1 (stereo not given)	Nrf2 block inconclusive, ELG1 DNA repair 23µM
CC(c1ccco1)N(C(=O)c1ccc(Cl)c([N+](=O)[O-])c1)c1ccccn1 (stereo not given)	none
COc1ccccc1C(=O)N1CCCC(c2nc(-c3cc(OC)c(OC)c(OC)c3)no2)C1 (stereo not given)	ELG1 DNA repair 7.31µM
Cc1cc(C)c(C(=O)/C=C/C=C/c2ccccc2)c(=O)[nH]1	Nrf2 activator inconclusive
O=C(CSc1ccc2ccccc2n1)N/N=C/c1ccccc1O	Nrf2 block inconclusive, ELG1 DNA repair 16.4µM, A549 viability inconclusive
COc1ccccc1Cn1nnc2c(=O)[nH]c(C3CCN(C(=O)c4ccc(C)cc4)CC3)nc21	ELG1 DNA repair 23.1µM

Compound activity from PubChem BioAssay.
